A selection: hits, their analogues and other compounds. The true share with any hit is near 2.4%.
Pol iota inh: DNA polymerase iota (human) inhibition | Q9UNA4 | Pol iota fluorescent replication assay, 10 min | Potency, µM (series often up to 115 µM), without a hit: at the highest dose activity, negative = inhibition, hits mostly inhibitors | actives 1% (n = 390,000) | AID 588590; also: potency is read from the fitted curve at half-maximal effect
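Pol iota at 10 nM preincubated 15 min with compounds at room temperature; reaction started with fluorescent substrate, 50 nM final. Fluorescence read kinetically at 0 and 10 min; buffer-only wells as negative control.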
Pol beta inh: blocks human DNA polymerase beta activity; Pol beta primer extension/strand displacement, fluorescence kinetic; AID 485314; actives 1.3% (n = 340,000); Potency, µM (doses to about 114 µM), for inactives: at the highest dose activity change, negative = inhibition, hits mostly inhibitors; also: potency is read from the fitted curve at half-maximal effect; % is scaled to controls: 0 for no effect and ±100 for the full control effect
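Pol beta (10 nM) was preincubated with compound for 15 min at room temperature. The reaction was then started with 50 nM substrate and read immediately and after a further 10 min at room temperature.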
GLS inhibitor: glutaminase GLS (human) inhibition; Potency, µM (top dose mostly 45.5 µM), inactives show at the top dose activity change, negative = inhibition, usual class: inhibitors; actives 0.21% (n = 410,000); O94925; AID 624170; GLS enzymatic activity, qHTS titration; also: potency is read from the fitted curve at half-maximal effect; % is scaled to controls: 0 for no effect and ±100 for the full control effect
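Read-out is an Amplex red fluorescence increase coupled through glutamate oxidase and HRP, measured before and after 30 min room-temperature incubation. hKGA is in 45 mM KH2PO4 (pH 8.2) with 0.02% Tween-20; glutamine added as 1mM solution.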
Pol kappa inh-1: inhibitors of human DNA polymerase kappa; Q9UBT6; purified Pol kappa, fluorescent DNA synthesis assay, 10 min; Potency, µM (top dose mostly 107 µM), without a hit: top-dose activity, negative = inhibition, usual class: inhibitors; actives 0.53% (n = 400,000); AID 588579; also: potency is read from the fitted curve at half-maximal effect; % is scaled to controls: 0 for no effect and ±100 for the full control effect
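50 nM final substrate added after 15 min RT preincubation of 10 nM Pol kappa with compound; fluorescence read at 0 and 10 min.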
APE1 inh: APE1 (human) endonuclease inhibition; P27695; recombinant APE1, TAMRA/BHQ-2 abasic DNA cleavage fluorescence; Potency, µM (series often up to 65.8 µM), inactives show top-dose activity change, negative = inhibition, hits mostly inhibitors; actives 0.35% (n = 350,000); AID 2517;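 also: potency is read from the fitted curve at half-maximal effect; plate controls were vehicle for no effect and reference inhibitor for full effect; nearly all actives have a fitted effect of over 55% in size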
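0.75 nM APE1 + cpd, 15 min RT; start w/ 50 nM TAMRA/BHQ-2 THF-abasic dsDNA; kinetic fluor 525/598 nm ×3 reads @60 s; Δ(read3−read1); normalized to DMSO and NSC13755 control wells.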
Pol eta inh-1: inhibitors of human DNA polymerase eta | AID 588591 | recombinant Pol eta, fluorescent DNA replication assay | actives 1.2% (n = 390,000) | Potency, µM (doses to about 114 µM), inactives show top-dose activity change, negative = inhibition, most hits filed as inhibitors; also: potency is read from the fitted curve at half-maximal effect; % is scaled to controls: 0 for no effect and ±100 for the full control effect
Target sequence (Q9Y253 whole entry, looked up): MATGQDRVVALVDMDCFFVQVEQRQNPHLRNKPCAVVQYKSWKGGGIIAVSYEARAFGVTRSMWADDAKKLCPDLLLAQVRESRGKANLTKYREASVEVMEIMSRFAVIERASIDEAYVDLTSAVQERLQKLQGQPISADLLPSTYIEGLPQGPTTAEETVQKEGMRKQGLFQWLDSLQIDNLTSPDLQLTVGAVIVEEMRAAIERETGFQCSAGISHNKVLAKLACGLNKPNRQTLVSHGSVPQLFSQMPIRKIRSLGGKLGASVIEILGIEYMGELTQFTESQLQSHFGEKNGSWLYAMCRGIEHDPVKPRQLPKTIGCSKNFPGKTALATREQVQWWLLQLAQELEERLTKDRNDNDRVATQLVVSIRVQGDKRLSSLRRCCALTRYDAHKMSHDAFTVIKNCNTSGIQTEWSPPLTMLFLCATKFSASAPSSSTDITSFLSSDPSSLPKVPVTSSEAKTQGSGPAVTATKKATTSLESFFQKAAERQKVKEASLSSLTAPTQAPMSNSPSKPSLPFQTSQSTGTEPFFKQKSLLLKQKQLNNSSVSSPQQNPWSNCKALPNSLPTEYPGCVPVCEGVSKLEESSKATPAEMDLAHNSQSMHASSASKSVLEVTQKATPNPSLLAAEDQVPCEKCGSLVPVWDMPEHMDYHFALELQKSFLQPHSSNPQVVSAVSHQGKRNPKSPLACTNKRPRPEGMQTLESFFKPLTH
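Pol eta at 10 nM preincubated with compounds 15 min at room temperature; reaction started with fluorescent substrate (50 nM final) and read kinetically at 0 and 10 min.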
GALK confirm: confirmation of human galactokinase (GALK) inhibitors; shares compounds with Pol eta inh-1; purified GALK, Kinase-Glo ATP depletion luminescence; Potency, µM (top dose mostly 115 µM), without a hit: at the top dose activity, negative = inhibition, actives largely listed as inhibitors; actives 70% (n = 150); AID 2015
Redox cycling: redox cycling activity in phenol red-HRP assay. actives 40% (n = 150). Phenol red-HRP H2O2 redox cycling, absorbance 600 nm. shares compounds with Pol eta inh-1. AID 2035. Potency, µM (doses to about 115 µM), without a hit: top-dose activity change, negative = H2O2 signal, usual class: inhibitors
HEK293 tox: counter-screen for GALK inhibitors: HEK293 cell cytotoxicity | actives 10% (n = 170) | Potency, µM (top dose mostly 46.1 µM), for the others: at the top dose activity change, negative = cytotoxicity, most hits filed as inhibitors | HEK-293 viability, ATP luminescence (CellTiter-Glo), 24/48 h | shares compounds with Pol eta inh-1; also: potency is read from the fitted curve at half-maximal effect; % is scaled to controls: 0 for no effect and ±100 for the full control effect
Pol kappa inh-2: confirmation of human DNA polymerase kappa inhibitors; actives 76% (n = 920); purified Pol-kappa, fluorescent strand-displacement substrate; Potency, µM, hits mostly inhibitors; shares compounds with Pol eta inh-1; AID 720501; also: potency is read from the fitted curve at half-maximal effect
Pol eta inh-2: Pol eta (human) inhibition, cherry-pick confirmation; shares compounds with Pol eta inh-1; Pol eta primer extension, TAMRA/BHQ fluorescence, 10 min; Potency, µM, most hits filed as inhibitors; actives 64% (n = 2,600); also: potency is read from the fitted curve at half-maximal effect
The depositor's hits bear a star; ? = inconclusive; . = not tested or not shown; [ ] = remark or other dose. Calls follow the shape of the dose curve; as a rule, active = well fitted curve in the direction sought with a large enough effect; inconclusive = small, poorly fitted or top-dose-only effect, or another doubt; inactive = no such curve, though single readings can be large; an effect the other way counts as inactive or inconclusive.

SMILES | Pol iota inh | Pol beta inh | GLS inhibitor | Pol kappa inh-1 | APE1 inh | Pol eta inh-1 | Pol eta inh-2 | others
N=C1/C(=C/c2ccc(OCc3ccccc3)cc2)C(=O)N=C2SC(CC(=O)N3CCOCC3)=NN12 | ? | -11% | 0% | 89µM* | 19% | ? | ?
CC1(C)Oc2ccc(C(=O)NN)cc2NC1=O | 27% | 1% | 17% | 1% | 1% | -16% | .
O=C1CS/C(=N/N=C/c2ccccc2)N1c1ccc(O)cc1 | 110% | -4% | 0% | -4% | -2% | -11% | .
COc1cc(/C=C(\NC(C)=O)C(=O)O)cc(OC)c1OC | 11% | 3% | 3% | -7% | -1% | 11% | .
CCN(CC)CCNC(=O)c1ccc2c(c1)ncn2C1CCCCC1 | 2% | 6% | 17% | 0% | 0% | -20% | .
CNc1ccc(Br)cc1C(O)c1ccccc1 (stereo unspecified) | ? | 8% | 0% | -2% | -1% | -19% | .
CC(=O)CCc1c(C)nc2ccc(C(=O)O)cc2c1Cl | ? | ? | 26% | -51% | -3% | 20µM* | 30*
O=C(O)c1ccc(/C=N/NC(=O)c2cc3ccccc3cc2O)cc1 | 16µM* | . | -22% | 50µM* | -2% | 22µM* | ?
CCOC(=O)C1CCN(c2nc(N)c3c(N)nc(SCC(=O)O)cc3c2C#N)CC1 | 25µM* | 28µM* | ? | 35µM* | ? | 7.1µM* | . | GALK confirm=67µM*;Redox cycling=19µM*;HEK293 tox=-14%
O=C(NCc1cccc(Cl)c1)c1cccc(OC2CCN(C(=O)C3CC3)CC2)c1 | 32% | 12% | 2% | 0% | -24% | -19% | .
CC(=O)c1ccc(S(=O)(=O)Nc2ccc(-n3cnnn3)cc2)cc1 | 40µM* | . | -6% | -35% | 14% | 32µM* | ?
CCOC(=O)c1cc(-c2ccc(/C=C3/C(=O)N(c4ccc(C(=O)O)cc4)N=C3C)o2)ccc1Cl | 1.4µM* | -13% | 0% | ? | 8.4µM* | 18µM* | . | GALK confirm=21µM*;Redox cycling=12µM*;HEK293 tox=14%
CN(C)CCCN(C(=O)c1cc2cc([N+](=O)[O-])ccc2s1)c1nc2cc3c(cc2s1)OCCO3 | -10% | . | 8% | ? | -32% | ? | . | Pol kappa inh-2=60*
O=C(CN1C(=O)NC2(CCOc3ccccc32)C1=O)c1ccc(Cl)s1 (stereo unspecified) | 15% | . | -1% | -3% | -5% | -15% | .
CCN1CCC(N(Cc2ccc3c(c2)OCO3)C(=O)Nc2ccc(Br)c(C)c2)CC1 | 5% | 43% | 1% | -6% | . | -15% | .
Cc1ccc2nc(/C(C#N)=C/c3ccc(-c4ccccc4C(=O)O)o3)[nH]c2c1 | ? | 22µM* | ? | ? | ? | 20µM* | . | Pol kappa inh-2=?
O=C(CNC(=O)c1ccc2ccccc2c1)NCc1ccc(F)cc1 | -6% | 1% | -6% | -7% | 37% | -6% | .
COCCN(C(=S)Nc1cccc(OC)c1)C1CCN(C(C)C)CC1 | 17% | -3% | 2% | 0% | 6% | -11% | .
Cc1ccc(S(=O)(=O)Nc2nc(CN3CCOCC3)nc3sc(C(=O)O)c(C)c23)cc1 | . | . | 18µM* | . | . | 13µM* | 30*
O=C(Cn1ccn(-c2ccc(F)c(F)c2)c(=O)c1=O)Nc1ccccc1F | 350% | -21% | -11% | -12% | . | -9% | .
Cc1ccc(C)n1-c1cccc(-c2nn[nH]n2)c1 | . | . | . | . | . | . | ?
Cc1ccc(OCCCCn2nnc3sc4c(c3c2=O)CCCC4)cc1 | 6% | -2% | 5% | -9% | . | . | .
CC(=O)OCC1=C(C(=O)O)N2C(=O)C(NC(=O)c3ccc(COc4c(C)cccc4Cl)o3)C2SC1 (stereo unspecified) | 28µM* | 13µM* | 7% | ? | ? | 45µM* | 43*
C#CCN1C(=O)S/C(=C\c2ccc(-c3ccc(Cl)c(C(=O)O)c3)o2)C1=O | ? | ? | -7% | 35µM* | 4% | 14µM* | ?
CCc1ccccc1NS(=O)(=O)c1ccc2[nH]cc(C(=O)NC3CCCC3)c(=O)c2c1 | ? | ? | -1% | -22% | ? | ? | .
SMILES | Pol iota inh | Pol beta inh | GLS inhibitor | Pol kappa inh-1 | APE1 inh | Pol eta inh-1 | Pol eta inh-2 | others
COc1cc(/C=N/NC(=O)c2ccncc2)ccc1OCCN1CCCCC1 | ? | ? | -6% | ? | 9% | 2% | .
CCc1cc[n+](C2=C([O-])c3ccccc3C(=O)/C2=N\S(=O)(=O)c2cccs2)cc1 | ? | ? | 7% | -19% | -9% | 50µM* | 76*
CCOC(=O)N1CCN(S(=O)(=O)c2ccc(C)cc2)C1c1ccc(OC)cc1 (stereo unspecified) | 37% | 0% | 0% | -9% | -2% | -3% | .
COc1cccc(N2CC(C(=O)OC(C)C(=O)c3ccccc3)CC2=O)c1 (stereo unspecified) | 3% | -15% | -2% | -1% | 1% | -16% | .
Cc1cc(C)c(NC(=O)CNC(=O)COC(=O)Cc2cccs2)c(C)c1 | 10% | . | 0% | -2% | 29% | -9% | .
O=C(Nc1ccc(S(=O)(=O)Nc2ncccn2)cc1)C1=NN(c2ccccc2)C(=O)CC1 | ? | 0% | -29% | -75% | 11% | 35µM* | 67*
O=C(O)c1ccc(-n2c(-c3cc(-c4ccco4)[nH]n3)n[nH]c2=S)cc1 | ? | ? | ? | ? | ? | 10µM* | 30*
